Test results reported in PubChem BioAssay AID743279 (National Center for Advancing Translational Sciences (NCATS), 2014).
The campaign covered roughly 360,000 compounds. About 17,000 (4.7%) were called active. About 5% were inconclusive and are not listed. No stated cut-off is given here; in the data, active means activity change below about -50%; inconclusive means mostly about -30% to -49%; inactive means weaker than that. The sample as a whole holds a higher share of actives than the screen did.

assay: qHTS for Inhibitors of Inflammasome Signaling: IL-1-beta AlphaLISA Primary Screen; conditions: THP-1 LPS/ATP IL-1B secretion, 16 h; at 57.5 µM, active compounds read low
Procedure, shortened: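 THP-1 cells pretreated 1 hr with compounds (up to 57.5 uM final), then stimulated with LPS (250 ng/mL final) plus ATP (1.25 mM final); secreted IL-1B measured by AlphaLISA after 16 hr, decreased signal indicating inhibition.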
On the % scale 0 is the no-effect control and ±100 the full control effect.

Activity change, inactive:
CC1CCN(C(=O)COC(=O)c2cc(S(=O)(=O)N3CCOCC3)ccc2Cl)CC1 11%, COc1ccc(OC)c(CN2C(=O)CCC2(C)c2nnnn2Cc2ccccc2)c1 (stereo not drawn) 0%, COc1ccc(Cn2nnc3c(=O)[nH]c(C4CCN(C(=O)c5ccccc5Cl)CC4)nc32)cc1 0%, O=C(Nc1ccc(N2CCCCC2)cc1)c1cc(S(=O)(=O)N2CCOCC2)ccc1F -27.8%, CC1C(=O)N(Cc2ccccc2)c2ccccc2N1C(=O)c1ccccc1 (stereo not drawn) 0.175%, O=C(NOCc1ccccc1)c1cccc([N+](=O)[O-])c1 -14.2%, NS(=O)(=O)c1ccc(CNC(=O)c2cc(S(=O)(=O)N3CCOCC3)ccc2N2CCCC2)cc1 -15.8%, O=C(N/N=C\c1cc2c(cc1Cl)OCO2)c1ccc(Br)s1 7.39%, O=S1(=O)CC(N2CCN(c3ccccn3)CC2)CN1Cc1ccc(F)cc1 (stereo not drawn) -7.1%, Cc1cc(C)c2[nH]c(=O)c(C(c3nnnn3Cc3ccc4c(c3)OCO4)N3CCCC3)cc2c1 (stereo not drawn) -10.3%, CC(C)(C)OC(=O)NCCCCCNC(=O)c1nc[nH]c1C(=O)NCc1ccccc1 11%, O=C1NCC(Nc2ccccc2)C(=O)N1 (stereo not drawn) 11.9%, CCOc1ccccc1Oc1cn[nH]c1-c1ccc(OC)cc1O 18.7%, CC(=O)c1cccc(NC(=O)COc2ccc(S(=O)(=O)N3CCOCC3)cc2)c1 -9.57%, O=C(OCc1cn([C@@H]2C[C@H](c3ccc(Cl)cc3)N(Cc3cccs3)C[C@H]2O)nn1)c1ccccc1 10.7%, Cc1ccc(S(=O)(=O)c2cc3c(=O)n4cccc(C)c4nc3n(CCc3ccccc3)c2=N)cc1C 20.8%, Cc1ccc([C@H]2C[C@H](O)[C@@H](n3cc(COC(=O)c4ccccc4)nn3)CN2CC2CCCCC2)cc1 -1.43%, CN1OC[C@@H]2CN(C(=O)c3cccc4ccccc34)[C@H](c3ccc(N4CCCCC4)cc3)C[C@@H]21 -28.3%, C[C@H]1CN([C@@H](C)CO)C(=O)CCCn2nncc2CO[C@@H]1CN(C)Cc1ccc(Oc2ccccc2)cc1 8.16%, CC(Sc1ccc(S(=O)(=O)N2CCN(C)CC2)cn1)C(=O)NC1CCCC(C)C1C (stereo not drawn) -7.4%, O=C(COc1ccccc1F)Nc1nc(-c2ccccn2)cs1 33.3%, N#CC1=C(N)Oc2cc(O)ccc2C1C1CCCCC1 (stereo not drawn) 50.4%, COc1cccc(/C=N/NC(=O)CNC(=O)c2ccc(S(=O)(=O)N3CCOCC3)cc2)c1OC -0.608%, COc1ccc(-c2csc3ncnc(N4CCN(S(=O)(=O)c5cccc(F)c5)CC4)c23)cc1 -1.57%, CC(C=Cc1ccccc1)=NNS(=O)(=O)c1ccc([N+](=O)[O-])cc1 -3.19%, CCC1C/C(=C/c2cccs2)C(=O)/C(=C/c2cccs2)C1 (stereo not drawn) -5.91%, COc1ccc(C(=O)c2oc3ccc(Br)cc3c2NC(C)=O)cc1 -26.9%, CC1(C(=O)NS(=O)(=O)c2ccccc2)CCN1C(=O)Cc1ccc(-c2ccccc2)cc1 (stereo not drawn) -14.7%, CCOC(=O)Nc1ccc(S(=O)(=O)N(C)C(C)C)cc1 24%, CCOC(=O)NC(=O)/C(C#N)=C\c1ccccc1 3.54%, CC(C)(C)c1ccc(Cn2nnc3c(=O)[nH]c(C4CCCN(C(=O)c5ccco5)C4)nc32)cc1 (stereo not drawn) -12.5%, Cc1ccc(C)c(NC(=S)NNC(=O)c2csc(C)c2)c1 12.4%, COc1cccc(C(=O)OCC(=O)c2[nH]c(C)c(C(C)=O)c2C)c1 12.1%, Cc1nn(-c2ccc(F)cc2)c(Cl)c1/C=C(/CCC(=O)O)c1nc2ccccc2s1 19.2%, CC(OC(=O)c1ccc(NC(=O)CC#N)cc1)C(=O)Nc1ccc(S(=O)(=O)N2CCCC2)cc1 (stereo not drawn) -25.9%, O=[N+]([O-])c1ccccc1OCCCCN1CCCCC1 15.9%, CC(CO)NCC12CC3CC(CC(C3)C1)C2 (stereo not drawn) 4.35%, O=C(Cn1cc(C(F)(F)F)ccc1=O)N/N=C/c1ccc(Cl)cc1Cl 0%, COc1ccc(Cn2c(C)c(C)c(C#N)c2NC(=O)Nc2ccc(F)cc2)cc1 31.5%, COc1cccc(NC(=O)CN(C)C(=O)c2cc(Cl)nc3ccccc23)c1 17.2%, COc1ccc(-c2c(C#Cc3ccccc3)c3ccccc3n2C)cc1 -16.3%, Cc1ccccc1NC(=O)Cc1nc(COC(=O)C(C)(C)Oc2ccc(Cl)cc2)cs1 17%, CN(C)C1CN(Cc2cn(Cc3ccccc3)nn2)S(=O)(=O)C1 (stereo not drawn) -13.3%, COc1ccc(OC)c(C(=O)c2ccc(Cl)cc2)c1 1.55%, Cc1ccccc1CN1C(=O)CSCC1(C)C(=O)Nc1c(C)cccc1C (stereo not drawn) -3.26%

Activity change, active:
CCCCc1c(-c2ccc(Br)cc2)ncn1CCc1ccccc1OC -93.2%, Oc1ccccc1-c1cc(-c2ccc(Cl)cc2)n[nH]1 -71.3%, CC(C)C[C@H]1CN([C@@H](CC(C)C)CN2CCC[C@@H]2CN2C(=O)C(=O)NC[C@@H]2Cc2ccccc2)C(=O)C(=O)N1CCc1ccccc1 -63.4%, O=c1[nH]c(CCl)nc2cc(-c3ccc(Cl)cc3)sc12 -93.8%, Cc1cc(C=O)c(C)n1-c1ccc(NC2CCCCC2)c([N+](=O)[O-])c1 -93.9%, C[C@@]12C(=O)N(c3cccc(Br)c3)C(=O)N1[C@H](c1ccc(Cl)cc1)[C@@H]1C(=O)N(C3CCCCC3)C(=O)[C@@H]12 -60.3%, CN(C)CCCN(C(=O)c1ccc(S(=O)(=O)N2CCCCCC2)cc1)c1nc2ccc(Br)cc2s1 -101%, CC(=NNC(=S)N1CCCCCC1)c1ccccn1 -106%, O=C(CCN1CCc2ccccc2C(O)(c2ccccc2)C1)c1ccc2c(c1)OCCO2 (stereo not drawn) -101%, O=S(=O)(Cc1cc(Cl)nc(-c2cccnc2)n1)c1ccccc1 -98.6%, CCOC(=O)Cc1csc(NC(=O)Nc2ccccc2)n1 -69.2%, O=C(NC(=O)c1cc(OCC(F)(F)F)ccc1OCC(F)(F)F)Nc1ccccc1 -63.5%, COc1ccc(-c2nn(-c3ccccc3)cc2C(=O)Nc2nccs2)cc1OC -52.5%
